Bioassay records as filed in PubChem BioAssay.
In the library only some 7.5% were active in any assay of this set; here they are far more common.
VACV mCherry inh: inhibitors of vaccinia virus infection (mCherry reporter signal); Vaccinia virus mCherry reporter infection, fluorescence; Potency, µM (series often up to 36.5 µM), actives largely listed as inhibitors; 310,000 tested, 0.63% active; AID 720579; calls by dose curve; tested in A549 cells; also: nearly all actives have a fitted effect of over 35% in size
FBPA Giardia inh: inhibitors of Giardia lamblia fructose-1,6-bisphosphate aldolase. AID 2451. purified Giardia FBPA. Potency, µM (doses to about 59.6 µM), hits mostly inhibitors. 290,000 tested, 0.71% active. A8B2U2; also: nearly all actives have a fitted effect of over 55% in size
Target sequence (A8B2U2 whole entry, looked up): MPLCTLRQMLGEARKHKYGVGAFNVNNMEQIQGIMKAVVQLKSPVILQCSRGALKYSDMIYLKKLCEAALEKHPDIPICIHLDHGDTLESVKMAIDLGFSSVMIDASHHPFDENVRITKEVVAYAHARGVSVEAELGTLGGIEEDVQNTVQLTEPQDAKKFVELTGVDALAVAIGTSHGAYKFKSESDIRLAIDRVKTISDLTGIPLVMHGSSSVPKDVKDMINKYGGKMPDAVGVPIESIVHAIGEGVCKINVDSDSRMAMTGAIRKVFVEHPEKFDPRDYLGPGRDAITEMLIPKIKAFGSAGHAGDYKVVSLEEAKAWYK
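40 nM FBPA preincubated 10 min at RT with compound (up to 57.5 uM final), then substrate plus GAPDH/TPI/NAD/arsenate coupling and diaphorase/resazurin added. Fluorescence read after 20 min at RT, 525/598 nm.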
HCV inhibitor: HCV inhibition; Huh7.5.1 HCVcc-Cre infection, luciferase reporter, 44 h; Potency, µM (doses to about 41.8 µM), most hits filed as inhibitors; 340,000 tested, 3.4% active; AID 651820
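Reporter virus HCVcc-Cre (~0.5 moi) infects cells exposed to compound; seeding density 1,000 cells/well with 4 h settling beforehand. Luminescence, 15 sec read, taken 44 h post-infection following a 15 min RT substrate incubation.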
VACV Venus inh: inhibitors of vaccinia virus (Venus reporter); Vaccinia virus Venus reporter expression, fluorescence; Potency, µM (series often up to 36.5 µM), hits mostly inhibitors; 330,000 tested, 0.46% active; calls by dose curve; tested in A549 cells; also: nearly all actives have a fitted effect of over 30% in size
HCMV antiviral: human cytomegalovirus inhibition; activity change, negative = inhibition, % at 57.5 µM; 410,000 tested, 4.5% active; HFF cells, HCMV-luciferase reporter, 72 h; hits give low values; AID 1259415; in the data active = activity change below about -60%; inconclusive = no clear call, values can overlap the other calls; inactive = above about -39%
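Screen run at 2 compound doses on HFFs infected with reporter HCMV, MOI 1 PFU/cell. Luciferase activity from cell lysates at 72 h post infection gave inhibition relative to buffer-only and Salinomycin wells.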
FMDV inh: blocks foot and mouth disease virus; Potency, µM (titrated, usually from 57.9 µM), hits mostly inhibitors; 410,000 tested, 1.2% active; FMDV antiviral cell-based qHTS; calls by dose curve; tested in HEK293T cells; also: read-out not given here; nearly all actives have a fitted effect of over 45% in size
A number is an active result; [ ] = remark or other dose. Unless noted, calls follow the shape of the dose curve; as a rule, active = well fitted curve in the direction sought with a large enough effect; inconclusive = small, poorly fitted or top-dose-only effect, or another doubt; inactive = no such curve, though single readings can be large; an effect the other way counts as inactive or inconclusive.

C[C@]12CCC3C(CC[C@H]4C[C@@H](O)CC[C@]34C)[C@H]1CC[C@H]2O (stereo not given in full) was read as VACV mCherry inh inactive, HCV inhibitor inactive, VACV Venus inh inactive, HCMV antiviral inactive and FMDV inh inactive.
For CCOc1ccc(C(=O)Nc2ccc3nc(SCc4ccccc4)sc3c2)cc1 the results were VACV mCherry inh inconclusive, VACV Venus inh 10µM, HCMV antiviral inactive and FMDV inh inactive.
For COc1ccc2c(c1)[nH]c1c(C)nccc12 the results were VACV mCherry inh inactive, FBPA Giardia inh inactive, HCV inhibitor inconclusive, VACV Venus inh inconclusive, HCMV antiviral -95 and FMDV inh inconclusive.
Screening COCCCn1c(N)c(C(=O)NCCC(C)C)c2nc3ccccc3nc21 returned FBPA Giardia inh inconclusive, HCV inhibitor 8.9µM, HCMV antiviral inactive and FMDV inh inactive.
Screening COc1ccc(N2C(=O)CCC2=O)cc1 returned FBPA Giardia inh inactive, HCV inhibitor inactive, HCMV antiviral inactive and FMDV inh inactive.
Screening COc1ccc(-c2cc(NC=O)c3ncc(-c4ccc(OC)c(OC)c4)n3c2)cc1OC returned VACV mCherry inh inconclusive, VACV Venus inh inactive, HCMV antiviral inactive and FMDV inh inconclusive.
For COc1ccc(NC(=O)CNC(=O)CC23CC4CC(CC(C4)C2)C3)c(OC)c1 the results were VACV mCherry inh inactive, HCV inhibitor inactive, VACV Venus inh inactive, HCMV antiviral inactive and FMDV inh inactive.
COc1ccccc1/C=C/C(=O)c1ccc(NC(C)=O)cc1 was read as VACV mCherry inh inconclusive, FBPA Giardia inh inactive, HCV inhibitor inconclusive, VACV Venus inh inconclusive, HCMV antiviral -101.5 and FMDV inh inconclusive.
`Cc1c(C(=O)Nc2cc(F)cc(F)c2)cnn1-c1ccccc1` gave FBPA Giardia inh inactive, HCV inhibitor 11µM, HCMV antiviral inactive and FMDV inh inactive.
Screening COc1ccccc1Nc1nnc(SCC2CCCCO2)s1 (stereo not given) returned VACV mCherry inh inactive, FBPA Giardia inh inactive, HCV inhibitor 7.9µM, VACV Venus inh inactive, HCMV antiviral inactive and FMDV inh inactive.
For CCCCn1cnc2c([nH]c3cc(OC)ccc32)c1=O the results were FBPA Giardia inh inactive, HCV inhibitor inconclusive, VACV Venus inh inconclusive, HCMV antiviral inactive and FMDV inh inactive.
For CCN(Cc1ccncc1)Cc1ccc2c(c1)CN(C(=O)c1ccc(C)cc1)CCO2 the results were VACV mCherry inh inactive, VACV Venus inh inactive and FMDV inh inactive.
`CC(=O)c1ccc[nH]1` gave VACV mCherry inh inactive, FBPA Giardia inh inactive, VACV Venus inh inactive and FMDV inh inactive.
Screening O=C(CCSc1nc(-c2ccc3c(c2)OCO3)cc(C(F)(F)F)n1)NCc1ccccc1 returned VACV mCherry inh inactive, FBPA Giardia inh inactive, HCV inhibitor inconclusive, VACV Venus inh inactive, HCMV antiviral inactive and FMDV inh inactive.
For CCS(=O)(=O)n1nc(-c2ccco2)nc1SC the results were FBPA Giardia inh 28µM, HCV inhibitor inactive, HCMV antiviral inactive and FMDV inh inactive.
`COc1cc(Cl)c(NC(=O)CN2C(=O)c3cccnc3Sc3ccccc32)c(OC)c1` gave VACV mCherry inh inconclusive, VACV Venus inh inconclusive, HCMV antiviral inactive and FMDV inh inactive.
For COc1cc(C=CC(=O)c2cc(OC)c(OC)c(OC)c2)cc(OC)c1OC the results were VACV mCherry inh inactive, HCV inhibitor inconclusive, VACV Venus inh inconclusive, HCMV antiviral -97.2 and FMDV inh 12.6µM.
`CC(=O)OC(C)(C)/C=C/C(=O)C(C)(O)C1[C@H](O)C[C@@]2(C)C3CC=C4C(CC[C@@H](O)C4(C)C)[C@]3(CO)C(=O)C[C@]12C` (stereo not given in full) gave VACV mCherry inh 7.08µM, FBPA Giardia inh inactive, HCV inhibitor inconclusive, VACV Venus inh 35.5µM, HCMV antiviral -101.3 and FMDV inh 17.8µM.
For NS(=O)(=O)c1ccc(CCNC(=O)c2cc(-c3cc(Cl)ccc3O)n[nH]2)cc1 the results were FBPA Giardia inh inactive, HCV inhibitor inactive, HCMV antiviral -79.8 and FMDV inh inactive.
For COc1ccc(NC(=O)N(C)C[C@@H]2OCc3cnnn3CCCC(=O)N([C@@H](C)CO)C[C@H]2C)cc1 the results were VACV mCherry inh inactive, VACV Venus inh inactive, HCMV antiviral inactive and FMDV inh inactive.
O=C(Cn1c(=O)nc(-c2ccccc2)c2ccccc21)N1CCN(c2ccc(F)cc2)CC1 was read as VACV mCherry inh inactive, VACV Venus inh inactive, HCMV antiviral inactive and FMDV inh inactive.
`CCc1c(C)sc2c1CCN(Cc1cccc(F)c1)C2c1ccccc1` (stereo not given) gave VACV mCherry inh inactive, VACV Venus inh inactive, HCMV antiviral -78 and FMDV inh inactive.
For Cc1ccc(CCNC(=O)CN(c2ccc(C(C)C)cc2)S(=O)(=O)c2c(C)nn(C)c2C)cc1 the results were VACV mCherry inh inactive, VACV Venus inh inactive, HCMV antiviral inactive and FMDV inh inactive.
`O=C(NCCCN1CCOCC1)c1ccc(Sc2ccc(F)cc2)c([N+](=O)[O-])c1` gave VACV mCherry inh inactive, FBPA Giardia inh inactive, HCV inhibitor inconclusive, VACV Venus inh inactive, HCMV antiviral inactive and FMDV inh inactive.
For Cc1ccc(OCC(=O)Nc2ccc3nc(SCc4ccccc4)sc3c2)cc1 the results were VACV mCherry inh inactive, VACV Venus inh inactive, HCMV antiviral inactive and FMDV inh inactive.
For Cc1ccccc1NC(=O)N1CCc2cc(S(=O)(=O)N3CCC(C)CC3)ccc21 the results were VACV mCherry inh inactive, VACV Venus inh inactive, HCMV antiviral inactive and FMDV inh inactive.
`COc1cc2cnc(-c3ccsc3)c(-c3ccc(F)cc3)c2cc1OC` gave VACV mCherry inh inactive, HCV inhibitor 6.3µM, VACV Venus inh inactive, HCMV antiviral inactive and FMDV inh inconclusive.
CCOc1ccc2oc(C(=O)NC3CC(C)(C)NC(C)(C)C3)c(C)c2c1 was read as FBPA Giardia inh inactive, HCV inhibitor 12.6µM, HCMV antiviral inactive and FMDV inh inactive.
Screening O=C(OC1CCN(CCCl)CC1)C(c1ccccc1)c1ccccc1 returned VACV mCherry inh inactive, FBPA Giardia inh inactive, HCV inhibitor 32µM, VACV Venus inh inconclusive, HCMV antiviral inconclusive and FMDV inh 16µM.
CCc1c(C)sc2c1CCN(Cc1ccc(C#N)cc1)C2c1ccccc1 (stereo not given) was read as VACV mCherry inh inactive, VACV Venus inh inactive, HCMV antiviral inactive and FMDV inh inactive.
CCn1nc(-c2ccccc2C)nc2c(=O)n(C)c(=O)nc1-2 was read as VACV mCherry inh 5.6µM and VACV Venus inh 6.3µM.
Screening Cc1c(C(=O)N(C)Cc2cscn2)sc2ncnc(NC[C@H]3CCc4ccccc4O3)c12 returned VACV mCherry inh inactive, VACV Venus inh inactive and FMDV inh inactive.
CC1(C)Cc2nc3sc4c(N(CCO)CCO)ncnc4c3cc2CO1 was read as VACV mCherry inh inactive, FBPA Giardia inh inactive, HCV inhibitor inactive, VACV Venus inh inactive, HCMV antiviral inactive and FMDV inh inactive.
